Reference: PubChem BioAssay AID1159580 (chemical genetic matrix, 2015)
Values joined by “and” are separate entries in the source; they are usually repeats but may differ in a detail not shown here. Equal entries are not always repeated. Screen size: about 5,500 compounds; about 2,000 (36%) were called active. Another 18% or so got no clear call; they are omitted. Cut-off read from the data, not from the text of the source: active = normalized growth mostly below about 0.91 (no sharp cut-off); inconclusive = no clear call, values can overlap the other calls; inactive = mostly above about 0.92. This is one part of the list.

Assay: chemical genetic growth profiling, strain panel (AID 1159580);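 note: tested at 20 µM; growth read once vehicle control cultures reached saturation at 30 °C; 1 = growth at the plate median or of vehicle wells; lower values mean less growth of the strain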
Conditions: S. cerevisiae deletion strains, growth OD

## C=C1C(=O)O[C@@H]2C[C@@]3(C)CCC[C@H](C)C3=C[C@H]12
Locus YAL013W, strain DEP1, stronger effect = lower value
  normalized growth: 0.933 (inactive)
Locus YAL021C, strain ccr4, stronger effect = lower value
  normalized growth: 0.849 (active)
Locus YAL026C, strain drs2, stronger effect = lower value
  normalized growth: 0.718 (active)
Locus YAL030W, strain snc1, stronger effect = lower value
  normalized growth: 0.882 (active)
Locus YBL061C, strain skt5, stronger effect = lower value
  normalized growth: 0.901 (active)
Locus YBR009C, strain hhf1, stronger effect = lower value
  normalized growth: 0.733 (active)
Locus YBR021W, strain FUR4, stronger effect = lower value
  normalized growth: 1.05 (inactive)
Locus YBR023C, strain chs3, stronger effect = lower value
  normalized growth: 0.886 (active)
Locus YBR171W, strain sec66, stronger effect = lower value
  normalized growth: 0.837 (active)
Locus YBR229C, strain ROT2, stronger effect = lower value
  normalized growth: 0.943 (inactive)
Locus YBR231C, strain swc5, stronger effect = lower value
  normalized growth: 0.572 (active)
Locus YBR279W, strain paf1, stronger effect = lower value
  normalized growth: 0.88 (active)
Locus YCL011C, strain gbp2, stronger effect = lower value
  normalized growth: 0.822 (active)
Locus YCL016C, strain dcc1, stronger effect = lower value
  normalized growth: 0.849 (active)
Locus YCL029C, strain bik1, stronger effect = lower value
  normalized growth: 0.949 (inactive)
Locus YCL061C, strain MRC1, stronger effect = lower value
  normalized growth: 0.881 (active)
Locus YCL069W, strain vba3, stronger effect = lower value
  normalized growth: 0.876 (active)
Locus YCR088W, strain abp1, stronger effect = lower value
  normalized growth: 0.896 (active)
Locus YDL005C, strain med2, stronger effect = lower value
  normalized growth: 0.937 (inactive)
Locus YDL035C, strain GPR1, stronger effect = lower value
  normalized growth: 0.895 (inactive)
Locus YDL040C, strain nat1, stronger effect = lower value
  normalized growth: 0.899 (active)
Locus YDL074C, strain BRE1, stronger effect = lower value
  normalized growth: 0.72 (active)
Locus YDL101C, strain DUN1, stronger effect = lower value
  normalized growth: 0.85 (active)
Locus YDL134C, strain PPH21, stronger effect = lower value
  normalized growth: 0.848 (active)
Locus YDL185W, strain tfp1, stronger effect = lower value
  normalized growth: 0.94 (inactive)
Locus YDL192W, strain arf1, stronger effect = lower value
  normalized growth: 0.758 (active)
Locus YDR001C, strain nth1, stronger effect = lower value
  normalized growth: 0.897 (active)
Locus YDR069C, strain doa4, stronger effect = lower value
  normalized growth: 0.779 (active)
Locus YDR101C, strain arx1, stronger effect = lower value
  normalized growth: 0.945 (inactive)
Locus YDR137W, strain rgp1, stronger effect = lower value
  normalized growth: 0.267 (active)
Locus YDR150W, strain NUM1, stronger effect = lower value
  normalized growth: 0.925 (inactive)
Locus YDR159W, strain sac3, stronger effect = lower value
  normalized growth: 0.71 (active)
Locus YDR162C, strain NBP2, stronger effect = lower value
  normalized growth: 0.699 (active)
Locus YDR195W, strain ref2
  normalized growth: 1.16 [resistant] (active)
Locus YDR297W, strain sur2, stronger effect = lower value
  normalized growth: 0.855 (active)
Locus YDR318W, strain mcm21, stronger effect = lower value
  normalized growth: 0.814 (active)
Locus YDR334W, strain swr1, stronger effect = lower value
  normalized growth: 0.442 (active)
Locus YDR335W, strain msn5, stronger effect = lower value
  normalized growth: 0.875 (active)
Locus YDR388W, stronger effect = lower value
  normalized growth: 0.869 (active)
Locus YDR392W, strain spt3, stronger effect = lower value
  normalized growth: 0.127 (active)
Locus YDR502C, strain sam2, stronger effect = lower value
  normalized growth: 0.833 (active)
Locus YEL003W, strain gim4, stronger effect = lower value
  normalized growth: 0.715 (active)
Locus YEL037C, strain rad23, stronger effect = lower value
  normalized growth: 0.907 (active)
Locus YEL061C, strain CIN8 (second series), stronger effect = lower value
  normalized growth: 0.88 (active)
Locus YEL061C, strain CIN8, stronger effect = lower value
  normalized growth: 0.916 (active)
Locus YER015W, strain faa2, stronger effect = lower value
  normalized growth: 0.855 (active)
Locus YER016W, strain bim1, stronger effect = lower value
  normalized growth: 0.911 (active)
Locus YER110C, stronger effect = lower value
  normalized growth: 0.836 (active)
Locus YER111C, strain swi4, stronger effect = lower value
  normalized growth: 0.911 (inactive)
Locus YER155C, strain BEM2 (second series), stronger effect = lower value
  normalized growth: 0.585 (active)
Locus YER155C, strain BEM2, stronger effect = lower value
  normalized growth: 0.71 (active)
Locus YER167W, strain BCK2, stronger effect = lower value
  normalized growth: 0.906 (inactive)
Locus YFR010W, strain ubp6, stronger effect = lower value
  normalized growth: 0.862 (active)
Locus YGL078C, strain dbp3, stronger effect = lower value
  normalized growth: 0.981 (inactive)
Locus YGL086W, strain mad1, stronger effect = lower value
  normalized growth: 0.89 (active)
Locus YGL167C, strain pmr1, stronger effect = lower value
  normalized growth: 0.848 (active)
Locus YGL173C, strain kem1, stronger effect = lower value
  normalized growth: 0.888 (active)
Locus YGL227W, strain vid30, stronger effect = lower value
  normalized growth: 0.912 (active)
Locus YGL240W, strain doc1, stronger effect = lower value
  normalized growth: 0.599 (active)
Locus YGL248W, strain PDE1, stronger effect = lower value
  normalized growth: 0.799 (active)
Locus YGL253W, strain hxk2, stronger effect = lower value
  normalized growth: 0.742 (active)
Locus YGR135W, strain pre9, stronger effect = lower value
  normalized growth: 0.801 (active)
Locus YGR252W, strain gcn5, stronger effect = lower value
  normalized growth: 0.864 (inactive)
Locus YHR013C, strain ard1, stronger effect = lower value
  normalized growth: 0.616 (active)
Locus YHR027C, strain rpn1, stronger effect = lower value
  normalized growth: 0.874 (active)
Locus YHR030C, strain SLT2, stronger effect = lower value
  normalized growth: 0.927 (inactive) and 1.01 (inactive)
Locus YHR079C, strain IRE1 (second series), stronger effect = lower value
  normalized growth: 0.936 (inactive)
Locus YHR079C, strain IRE1, stronger effect = lower value
  normalized growth: 0.986 (inactive)
Locus YHR094C, strain hxt1, stronger effect = lower value
  normalized growth: 0.942 (inactive)
Locus YHR129C, strain ARP1, stronger effect = lower value
  normalized growth: 0.852 (active)
Locus YHR142W, strain chs7, stronger effect = lower value
  normalized growth: 0.787 (active)
Locus YHR200W, strain rpn10, stronger effect = lower value
  normalized growth: 0.876 (active)
Locus YIL066C, strain RNR3, stronger effect = lower value
  normalized growth: 0.756 (active)
Locus YIL073C, strain SPO22, stronger effect = lower value
  normalized growth: 0.717 (inactive)
Locus YIL125W, strain kgd1, stronger effect = lower value
  normalized growth: 0.953 (inactive)
Locus YIR030C, strain dcg1, stronger effect = lower value
  normalized growth: 0.903 (active)
Locus YJL092W, strain hpr5, stronger effect = lower value
  normalized growth: 0.904 (active)
Locus YJL095W, strain BCK1 (second series), stronger effect = lower value
  normalized growth: 0.894 (active)
Locus YJL095W, strain BCK1, stronger effect = lower value
  normalized growth: 0.753 (active) and 1.01 (inactive)
Locus YJL115W, strain asf1, stronger effect = lower value
  normalized growth: 0.88 (active)
Locus YJL129C, strain trk1, stronger effect = lower value
  normalized growth: 0.76 (active)
Locus YJL134W, strain LCB3, stronger effect = lower value
  normalized growth: 0.934 (inactive)
Locus YJL154C, strain vps35, stronger effect = lower value
  normalized growth: 0.921 (inactive)
Locus YJL164C, strain tpk1, stronger effect = lower value
  normalized growth: 0.809 (active)
Locus YJL166W, strain qcr8, stronger effect = lower value
  normalized growth: 0.654 (active)
Locus YJL168C, strain set2, stronger effect = lower value
  normalized growth: 0.951 (inactive)
Locus YJL187C, strain SWE1 (second series), stronger effect = lower value
  normalized growth: 0.875 (inactive)
Locus YJL187C, strain SWE1, stronger effect = lower value
  normalized growth: 0.903 (active)
